A selection: hits, their analogues and other compounds. The true share with any hit is near 11%.
NS1 inh: blocks influenza NS1 protein function | Potency, µM (doses to about 46.1 µM), without a hit: at the highest dose activity, positive = more growth | 270,000 tested, 0.4% active; calls by dose curve; also: actives are rising curves; nearly all actives have a fitted effect of over 50% in size
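Growth recovery, yeast-based: influenza A NS1 expressed in S. cerevisiae causes slow growth, and suppressors are detected by OD600. The parent strain without NS1 is used as positive control.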
Vaccinia Venus: inhibitors of vaccinia virus (Venus reporter); AID 720580; Potency, µM (series often up to 36.5 µM), inactives show at the highest dose activity change, negative = inhibition, actives largely listed as inhibitors; 330,000 tested, 0.46% active; Vaccinia virus Venus reporter expression, fluorescence; calls by dose curve; tested in A549 cells; also: % is scaled to controls: 0 for no effect and ±100 for the full control effect; nearly all actives have a fitted effect of over 30% in size
HCV inhibitor: inhibitors of hepatitis C virus infection | Huh7.5.1 HCVcc-Cre infection, luciferase reporter, 44 h | Potency, µM (top dose mostly 41.8 µM), for inactives: at the highest dose activity change, negative = inhibition, hits mostly inhibitors | 340,000 tested, 3.4% active | AID 651820; also: % is scaled to controls: 0 for no effect and ±100 for the full control effect
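Antiviral activity was scored by luciferase reporter output from cells infected with HCVcc-Cre (~0.5 moi) in presence of compound, 44 h infection period, cells seeded 1,000/well 4 h prior.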
Pf growth 48h: P. falciparum growth inhibition at 48 hours (one generation); P. falciparum luciferase growth in erythrocytes, 48 h; Potency, µM (series often up to 28.7 µM), for the others: at the top dose activity change, negative = inhibition, usual class: inhibitors; 310,000 tested, 5.9% active; also: % is scaled to controls: 0 for no effect and ±100 for the full control effect
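Luciferase-expressing parasites in RBCs, 2% Hct / 0.1% parasitemia final; RPMI 1640 + 0.5% Albumax; 37 C, 5% CO2, one generation; luminescence read-out, lower signal = inhibition.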
Vaccinia mCherry: inhibitors of vaccinia virus infection (mCherry reporter signal). Vaccinia virus mCherry reporter infection, fluorescence. 310,000 tested, 0.63% active. Potency, µM (doses to about 36.5 µM), inactives show at the top dose activity change, negative = inhibition, actives largely listed as inhibitors; calls by dose curve; tested in A549 cells; also: % is scaled to controls: 0 for no effect and ±100 for the full control effect; nearly all actives have a fitted effect of over 35% in size
Pf growth 96h: inhibits malaria parasite growth, 96 h. P. falciparum luciferase reporter growth, 96 h. Potency, µM (highest dose often 28.7 µM), inactives show top-dose activity change, negative = inhibition, most hits filed as inhibitors. 320,000 tested, 6.9% active; also: % is scaled to controls: 0 for no effect and ±100 for the full control effect
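Infected RBCs, 2% Hct / 0.05% parasitemia final; luciferase-reporter P. falciparum; cpd 96 h, 37 C, 5% CO2; luciferase detection reagent; luminescence.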
An asterisk follows results filed as active; [ ] = remark or other dose. Unless noted, calls follow the shape of the dose curve; as a rule, active = well fitted inhibition curve with a large enough effect; inconclusive = small, poorly fitted or top-dose-only effect, or another doubt; inactive = no such curve, though single readings can be large or run the other way. Potency is read from the fitted curve at half-maximal effect.

`CCN1C(=O)/C(=C\N2CCN(c3ccc(F)cc3)CC2)SC1=S` gave NS1 inh 10%, HCV inhibitor 12% and Pf growth 96h -25%.
O=c1cc(-c2ccc(O)cc2)oc2c(-c3c(O)cc(O)c4c(=O)cc(-c5ccc(O)cc5)oc34)c(O)cc(O)c12 was read as Vaccinia Venus -5%, HCV inhibitor 19% and Vaccinia mCherry 3%.
CCN(CC)c1ccc(N=Cc2c(O)n(-c3ccc(Cl)cc3)c(=O)[nH]c2=O)cc1 was read as NS1 inh 6%, Vaccinia Venus -13%, HCV inhibitor 9%, Pf growth 48h -12%, Vaccinia mCherry inactive and Pf growth 96h inconclusive.
For Cc1nc(SCC(=O)Nc2ccc(CN3CCCC3)cc2)c2c(C)c(C)sc2n1 the results were Vaccinia Venus -26%, HCV inhibitor inconclusive, Pf growth 48h 9.3µM*, Vaccinia mCherry 14% and Pf growth 96h 13µM*.
CCOC(=O)C1=C(c2ccccc2)NC(SC)=C(C#N)C1c1cccnc1 (configuration not stated) was read as NS1 inh -17%, Vaccinia Venus 0%, HCV inhibitor 18%, Pf growth 48h inconclusive, Vaccinia mCherry inactive and Pf growth 96h 12µM*.
Cc1nn(-c2ccccc2)nc1CNC(=O)c1ncoc1-c1ccccc1 was read as NS1 inh -3%, HCV inhibitor 10µM*, Pf growth 48h 9% and Pf growth 96h 5%.
O=C1CCN(CCc2ccccc2)CCN1[C@H](COc1ccccc1)Cc1ccccc1 was read as NS1 inh -45%, Vaccinia Venus -30%, HCV inhibitor inconclusive, Pf growth 48h inconclusive, Vaccinia mCherry -12% and Pf growth 96h 3.3µM*.
For C=CCn1c(C)cc(C(=O)COC(=O)c2ccc(N)c([N+](=O)[O-])c2)c1C the results were NS1 inh 3%, Vaccinia Venus inconclusive, HCV inhibitor inconclusive, Pf growth 48h 237%, Vaccinia mCherry -27% and Pf growth 96h 155%.
Screening COc1cccc(C(=O)Nc2nnc(-c3ccccc3)s2)c1OC returned NS1 inh -22%, Vaccinia Venus -10%, HCV inhibitor 1%, Pf growth 48h 88%, Vaccinia mCherry inactive and Pf growth 96h 185%.
Screening Cc1ccc2c(CC(=O)NCC3(N4CCOCC4)CCCCC3)coc2c1C returned HCV inhibitor -13%, Pf growth 48h inconclusive and Pf growth 96h 9.3µM*.
Screening Cc1ccc(-c2noc(CSc3nnc(Cc4ccccc4)n3-c3cccc(C)c3)n2)cc1 returned NS1 inh 9%, Vaccinia Venus -10%, HCV inhibitor inconclusive, Pf growth 48h inconclusive and Vaccinia mCherry -11%.
Screening Brc1cccc2sc(N3CCN(c4ccccc4)CC3)nc12 returned Vaccinia Venus -8%, HCV inhibitor 1%, Pf growth 48h 31%, Vaccinia mCherry -9% and Pf growth 96h 0%.
`COC(=O)c1ccc(NC(=O)c2cn(-c3cccc(C)n3)cn2)cc1` gave NS1 inh -1%, Vaccinia Venus -12%, HCV inhibitor 10%, Pf growth 48h 79%, Vaccinia mCherry -8% and Pf growth 96h 127%.
`FC(F)(F)c1ccc(CN2C[C@@H]3C(c4ccccc4)C4(c5cccnc5)CC3(C4)[C@H]2c2ccccc2)cc1` (some centres not stated) gave NS1 inh 1%, Vaccinia Venus -25%, HCV inhibitor -19%, Pf growth 48h 2.3µM*, Vaccinia mCherry inconclusive and Pf growth 96h 3.3µM*.
For CC1CCN(c2ccc(C(=O)NCc3ccco3)cc2[N+](=O)[O-])CC1 the results were NS1 inh -45%, Vaccinia Venus -20%, HCV inhibitor inconclusive, Pf growth 48h 0.83µM*, Vaccinia mCherry inactive and Pf growth 96h 1.2µM*.
`O=C(NC(=O)N1CCN(C(c2ccccc2)c2ccccc2)CC1)c1ccccc1` gave NS1 inh -44%, Vaccinia Venus -18%, HCV inhibitor inconclusive, Pf growth 48h 13µM*, Vaccinia mCherry -4% and Pf growth 96h inconclusive.
